Results published in PubChem BioAssay AID624352 (Sanford-Burnham Center for Chemical Genomics, 2012).
Hit rate of the full screen: of about 360,000 compounds, about 2,600 (0.72%) were called active. This is one part of a sample in which actives are shown more often than they occur. Unmarked numbers belong to inactive results.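 How the source made its calls: active means inhibition of the luminescence signal of 40% or more relative to plate controls, in a single-dose primary screen at 18.75 µM; inactive means the rest.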

Assay: blockers of HIF-2a driven luciferase – luminescence, 786-0 RCC cells, primary screen (AID 624352)
Settings: 786-0 RCC cells HIF-2a reporter, overnight, at 18.8 µM, active compounds read high

Structure (SMILES)	inhibition
COc1ccc(-c2oc3ncn(Cc4ccco4)c(=N)c3c2-c2ccc(OC)cc2)cc1	8.92%
CC(=O)N1c2ccc(S(=O)(=O)N3CCCC(C(=O)Nc4ccc(C)cc4C)C3)cc2CC1C (centres undefined)	17%
O=C(O)c1ccccc1OCc1ccccc1Cl	10%
COCCNC(=O)c1ccc2c(c1)ncn2-c1ccc(C)c(Cl)c1	-31.7%
CSc1nc(-c2ccccc2)nc(C(Cl)Cl)n1	77.8% (active)
Cc1coc2cc3oc(=O)c(CCC(=O)O)c(C)c3cc12	17%
COc1ccc(NC(=O)COC(=O)CNC(=O)C2CCCCC2)cc1	12.4%
CN(C)C(=O)c1cccc(-c2cnc3c(NC=O)cc(-c4ccc(F)cc4)cn23)c1	9.01%
CCN1CCCC1CNC(=O)c1ccc2c(c1)NC(=O)/C(=C\c1ccccc1F)S2 (centres undefined)	-13.2%
O=C(c1ccccc1)c1cccn1CC(=O)N1CCN(c2ccc(F)cc2)CC1	12.9%
Cc1cc(C(=O)COC(=O)CNC(=O)c2ccc(F)cc2)c(C)n1Cc1ccco1	-47.3%
CC(C)c1ccc2c(c1)c(SC(C)(C)C)c(CC(C)(C)C(=O)O)n2Cc1ccc(Cl)cc1	-26.8%
NC1=CC(=O)C(=O)c2cccnc21	54.7% (active)
Cc1cc(Nc2cc(N3CCN(C)CC3)nc(Sc3ccc(NC(=O)C4CC4)cc3)n2)n[nH]1	52.1% (active)
CC1CCc2sc3nc(N4CCN(CCO)CC4)n4ncnc4c3c2C1 (centres undefined)	-149%
O=C(OCN1C(=O)c2ccccc2C1=O)/C(=C\c1ccco1)NC(=O)c1ccccc1	1.64%
Cc1ccc(C2=NN(C(=O)CSc3nc(N)cc(N)n3)C(c3ccco3)C2)cc1 (centres undefined)	24.9%
COc1ccc(NC(=O)CCCN2C(=O)C(c3ccccc3)Oc3cccnc32)cc1 (centres undefined)	0.775%
Nc1c(-c2cccc(Cl)c2)cnn1-c1cccc([N+](=O)[O-])c1	-139%
COCc1cc(=O)n2[nH]c(C)c(-c3ccccc3)c2n1	11.1%
O=C(CN1C(=O)NC2(CCOc3ccccc32)C1=O)NCc1ccc(F)cc1 (centres undefined)	7.05%
Cc1c(NC(=O)C(C)OC(=O)c2cc3c4ccccc4n(C)c3s2)c(=O)n(-c2ccccc2)n1C (centres undefined)	4.75%
Cn1c(=O)c2sccc2n(Cc2ccc(Br)cc2)c1=O	13.3%
Cc1cc(C)c2c(NC(=O)C3CC3)nn(C)c2n1	0.567%
COc1ccc(-c2nc(-c3ccccc3)no2)c(OC)c1	58.9% (active)
CC(C)CN(C(=O)c1ccc2c(c1)OCO2)C1CCS(=O)(=O)C1 (centres undefined)	24.2%
OCCN1CCN(CCO)C1=S	9.5%

Structure (SMILES)	inhibition
CC(Sc1nncn1C)C(=O)NCCC1=CCCCC1 (centres undefined)	1.01%
C[C@@H]1CN([C@H](C)CO)C(=O)CCCn2nncc2CO[C@@H]1CN(C)S(=O)(=O)c1cccc(C#N)c1	13.2%
COCCNc1ncnc2c1ncn2[C@H]1CN(Cc2ccc(OC)cc2)C[C@@H](CO)O1	-2.96%
Cc1cccc(OCC(=O)OCC(=O)Nc2ccc(Cl)cn2)c1	11.3%
COc1ccc2c(c1OC)C(=O)OC2Nc1nc(-c2ccccc2)cs1 (centres undefined)	57.8% (active)
CC[C@@H]1Cc2cc(O)ccc2C2=C1c1ccc(O)cc1C[C@H]2CC	45.9% (active)
O=C(NCc1cccs1)c1ccc(CS(=O)Cc2ccccc2Cl)o1 (centres undefined)	-0.00949%
CC1(C)CC2CC(C)(CN2c2ncnc3ccc(Br)cc23)C1 (centres undefined)	31.5%
COc1ccc(CC(N)c2csc(NC(=O)Nc3ccc(C(C)C)cc3)n2)cc1 (centres undefined)	91.1% (active)
CCOc1ccc(S(=O)(=O)N2CCC(C(=O)NCc3ccccn3)CC2)cc1Cl	19.5%
CC(NC(=O)CC1SC(N)=NC1=O)c1ccccc1 (centres undefined)	6.27%
CCC1Oc2ccccc2N(CC(=O)NCCCN2CCN(CC)CC2)C1=O (centres undefined)	4.83%
CCOC(=O)c1sc(/N=C/C2=C(O)CC(C)(C)CC2=O)c(C(=O)OCC)c1C	-268%
COc1ccccc1C(=O)c1ccccc1C(=O)c1ccccc1	12%
C#CCNc1nc(C(C)C)nc2c1nnn2Cc1ccccc1F	4.59%
CCCOc1ccc(C(=O)C(CCC(CNCC)C(=O)c2ccc(OCCC)cc2)CNCC)cc1 (centres undefined)	98.1% (active)
O=C(CCCN1C(=O)/C(=C\c2ccco2)SC1=S)Nc1cccc2ccccc12	56.3% (active)
O=C(Nc1ccc2c(c1)OCO2)C1CC1(Cl)Cl (centres undefined)	-154%
CC1=CC(C)(C)Nc2ccc(OC(=O)CN3C(=O)C4CCCCC4C3=O)cc21 (centres undefined)	85.2% (active)
Cc1ccc(SCCC(=O)NC(C(C)C)C(C)C)cc1	23.2%
CN(C)CCNC(=O)c1ccc(Cl)c2cc3ccccc3nc12	43.6% (active)
CNC(=O)NC(=O)C(C)N1CCN(C/C=C/c2ccccc2)CC1 (centres undefined)	16.3%
CC1(C(=O)NS(=O)(=O)Cc2cccc(Cl)c2)CCN1C(=O)Cc1ccccc1 (centres undefined)	12.1%
CCOc1ccccc1NC(=O)C1CCCN(S(=O)(=O)c2ccccc2)C1 (centres undefined)	6.68%
Cc1ccc(NC(=O)COC(=O)CN2CCCCCC2=O)c(C)c1	11.4%
O=C1NC(Nc2nc3ccccc3s2)(C(F)(F)F)C(=O)N1C1CCCCC1 (centres undefined)	-11.7%
Cc1cc(Cl)c(S(=O)(=O)N(C)C)cc1OCC(N)=O	7%
